In the library only some 17% were active in any assay of this set; here they are far more common.
TGFb SMAD3 inh: inhibitors of TGF-b signaling; HepG2 CAGA-GFP TGF-b/SMAD3 reporter, GFP fluorescence, 18 h; TGF-beta stimulated, 500 pg/mL final; Potency, µM (series often up to 46.1 µM), without a hit: at the top dose activity, negative = inhibition, most hits filed as inhibitors; 1.2% of 410,000 active; note: % is set by controls: 0 for no effect and ±100 for the full control effect; nearly all actives have a fitted effect of over 65% in size
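Inhibition was scored as loss of TGF-beta-induced (500 pg/mL final, 18 hours, 37 degrees C) GFP in HEPG2 cells carrying a CAGA-GFP reporter, in DMEM with 1% FBS. Well GFP was summed per cell; Activity was normalised to unstimulated and stimulated DMSO wells, then concentration-response fitting.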
TDP1 cell CPT: growth inhibition of DT40 Tdp1-/-;hTDP1 cells with camptothecin (screen for TDP1 inhibitors) | chicken DT40 Tdp1-/-;hTDP1 cells + 20 nM CPT, ATP luminescence, 48 h | Potency, µM (highest dose often 46.2 µM), for inactives: top-dose activity change, negative = growth inhibition, most hits filed as inhibitors | 12% of 420,000 active; note: % is set by controls: 0 for no effect and ±100 for the full control effect; nearly all actives have a fitted effect of over 55% in size
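Chicken DT40 Tdp1-/- cells stably complemented with human TDP1 were seeded at 400 cells/well in medium containing 20 nM camptothecin, exposed to pin-transferred compounds, and grown at 37 °C for at least 48 hr. Viability was read as ATP luminescence.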
ATXN viability: cell viability loss in ATXN counter-screen | S2 cells (HEK-293 line with an ATXN2-luciferase reporter) viability, CellTiter-Fluor protease fluorescence, 24 h | Potency, µM (titrated, usually from 56.7 µM), actives largely listed as cytotoxic | 0.49% of 400,000 active | AID 651635; note: nearly all actives have a fitted effect of over 40% in size
HepG2 viability: HepG2 cytotoxicity, counter-screen for TGF-b inhibitors; HepG2 CAGA-GFP viability, ATP luminescence, 18 h; Potency, µM (highest dose often 46.1 µM), without a hit: at the top dose activity change, negative = cytotoxicity, hits mostly cytotoxic; 0.76% of 410,000 active
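CellTiter-Glo luminescence gave cytotoxicity after 18 hours at 37 degrees C. The cells were HepG2 CAGA-GFP in 1% FBS DMEM, stimulated with 500 pg/mL TGF-beta after compound addition. %Activity was normalised to no-cell wells (complete cell-killing) and DMSO (no toxicity), and curves were fitted and classified.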
TDP1 cell noCPT: qHTS for Inhibitors of human tyrosyl-DNA phosphodiesterase 1 (TDP1): qHTS in cells in absence of CPT. DT40 Tdp1-/- hTDP1 cells, no CPT, ATP luminescence, 48 h. Potency, µM (highest dose often 46.2 µM), for inactives: at the top dose activity change, negative = growth inhibition, hits mostly inhibitors. 15% of 420,000 active; note: % is set by controls: 0 for no effect and ±100 for the full control effect; nearly all actives have a fitted effect of over 55% in size
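A cellular qHTS used chicken DT40 cells lacking endogenous Tdp1 but carrying stably transfected human TDP1. Compounds were applied without camptothecin, and cell growth kinetics were judged by ATP-dependent luminescence after ≥48 hr.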
ATXN2 expr inh: reduces ATXN2 reporter expression in HEK-293 cells | 0.72% of 360,000 active | Potency, µM (top dose mostly 57 µM), for inactives: at the top dose activity change, negative = inhibition, usual class: inhibitors | HEK-293 ATXN2-luciferase reporter, luminescence, 24 h; note: % is set by controls: 0 for no effect and ±100 for the full control effect; nearly all actives have a fitted effect of over 55% in size
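qHTS (up to 57 uM final) was run with 24 h compound exposure of reporter cells at 37 °C. Each well was multiplexed: SteadyGlo luminescence measured ATXN2-luciferase expression after a fluorogenic Gly-Phe-AFC viability readout (25 uM final).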
Active calls of the source: *; i = inactive; ? = inconclusive; / = not tested or not shown; [ ] = remark or other dose. Calls come from the whole dose curve; as a rule, active = well fitted curve in the direction sought with a large enough effect; inconclusive = small, poorly fitted or top-dose-only effect, or another doubt; inactive = no such curve, though single readings can be large; an effect the other way counts as inactive or inconclusive. Potency is the fitted concentration of half-maximal effect.

SMILES	TGFb SMAD3 inh	TDP1 cell CPT	ATXN viability	HepG2 viability	TDP1 cell noCPT	ATXN2 expr inh
Cc1ccc2nc(SCc3nc4c(cnn4-c4ccccc4)c(=O)[nH]3)[nH]c2c1	-19%	21µM*	i	-22%	16µM*	-23%
CCOC(=O)N1CCN(CC(O)COCc2cc(OC)c(OC)c(OC)c2)CC1 (stereo not given)	?	-5%	i	-3%	0%	1%
CCOc1ccc(CNC(=O)C2CCN(Cc3cc4ccccc4n3Cc3ccccc3C)CC2)cc1	6%	13µM*	i	5%	23µM*	13%
CC1CN(c2nc3c(c(=O)[nH]c(=O)n3C)n2Cc2ccccc2F)CC(C)O1 (stereo not given)	-3%	6%	i	2%	3%	19%
Cc1ccc(OCC(=O)N(Cc2cccs2)C2CCS(=O)(=O)C2)cc1C (stereo not given)	-9%	?	i	-11%	-17%	?
Cc1ccc(Nc2c(-c3ccc(Br)o3)nc3ccccn23)cc1	19%	?	i	-2%	?	12%
COc1ccc(C(=O)NCC2Cc3cc(F)cc(-c4cncnc4)c3O2)cc1 (stereo not given)	/	-13%	?	/	-30%	/
O=C(Nc1cccc(-c2nc3ncccc3o2)c1)c1ccccc1	-4%	?	i	-19%	12µM*	/
OCCCCNCc1cc(Br)ccc1OCc1ccccc1	2%	?	i	-5%	?	/
CSCCC(NC(=O)c1ccc(Cl)cc1Cl)C(=O)N1CCN(C(=O)c2ccccc2)CC1 (stereo not given)	-1%	?	i	-1%	-5%	2%
COc1ccc(NC(=O)N2CCC3(CC2)CCN(C(=O)c2cnccn2)CC3)cc1	/	7%	/	/	-24%	/
CCOc1ccc(-c2nonc2NC(=O)c2oc3cc(C)c(C)cc3c2C)cc1OCC	17%	-1%	i	-7%	?	7%
CC(=O)Oc1ccc(C#C/C=C2\c3ccccc3C(=O)N2c2ccccc2)cc1	?	23µM*	?	-95%	21µM*	?
CCCCn1nnnc1C(c1ccccc1)N1CCN(C/C=C/c2ccccc2)CC1 (stereo not given)	?	?	?	-18%	16µM*	-15%
Cc1c(C(=O)NCc2ccc3c(c2)OCCO3)sc(=O)n1Cc1ccc(C(=O)N(C)C)cc1	-8%	?	i	-1%	?	-6%
CC(C)Cc1cc(C(=O)NCC2Cc3cc(F)cc(-c4ccccn4)c3O2)no1 (stereo not given)	/	11%[9.04 µM]	?	/	-5%	/
CN1CCN(Cc2nc3c(c(=O)n(C)c(=O)n3C)n2CCCc2ccccc2)CC1	-6%	-8%	?	-7%	-14%	-25%
CN(C)CCNC(=O)c1ccc2c(c1)N(Cc1ccc(F)cc1)CCS2	-13%	26µM*	i	-33%	16µM*	-29%
COc1ccc(S(=O)(=O)N2CCCC(C(=O)NCc3ccccc3)C2)cc1 (stereo not given)	-1%	15%	i	-1%	-52%	2%
CC1CCN(CCCCOc2ccc(C(C)(C)C)cc2)CC1	-14%	23µM*	i	-34%	?	-19%
O=C(CSc1nc2ccccc2o1)N1c2ccccc2Sc2ccc(C(F)(F)F)cc21	-13%	?	i	-8%	21µM*	-13%
CSc1nc(Nc2cccc(C)c2)c(C#N)c(-c2ccccc2)n1	1%	?	/	-2%	?	/
Cc1noc(C)c1CSCC(=O)Nc1cc(Cl)ccc1N1CCCCC1	?	-26%	i	8%	?	-13%
C[C@@H]1CN(Cc2ccc3c(c2)CN(Cc2cn[nH]c2-c2ccccc2)CCO3)C[C@H](C)O1	/	4%[9.04 µM]	i	/	-21%	/
CC(C)(C)NC(=O)CSc1nnc(C2CC2)n1-c1ccccc1	-6%	2%	i	-3%	-15%	-18%
SMILES	TGFb SMAD3 inh	TDP1 cell CPT	ATXN viability	HepG2 viability	TDP1 cell noCPT	ATXN2 expr inh
CC1(c2nnc(-c3cccc(Cl)c3)o2)CC(c2cccc(Cl)c2)=NO1 (stereo not given)	-26%	?	i	-19%	?	2%
O=C(NC1CCCc2c1cnn2-c1cc(F)cc(F)c1)c1ccncc1 (stereo not given)	4%	-27%	i	-6%	-18%	-5%
CN=C1SC(CC(=O)Nc2ccccc2F)C(=O)N1/N=C/c1ccc(O)c(OC)c1 (stereo not given)	-7%	23µM*	i	-29%	13µM*	/
Nc1ncc(Br)cc1S(=O)(=O)NCCC(=O)N1CCN(c2ccccc2)CC1	11%	?	i	1%	-20%	9%
COc1cccc(CNC(=O)c2oc3c(c2C)-c2nn(Cc4cccc(Cl)c4)cc2CC3)c1OC	-19%	16µM*	/	-5%	21µM*	/
CCc1nnc(NC(=O)CSc2nc(C)nc3c2c(=O)n(C)c(=O)n3C)s1	14%	-26%	i	0%	-20%	-4%
O=C(CSc1ncnc2sc3c(c12)CCCC3)c1ccco1	0%	?	i	-31%	?	51%
CC(C)c1ccc(C2c3c(-c4ccccc4O)n[nH]c3C(=O)N2CCc2ccccc2)cc1 (stereo not given)	-11%	?	/	-30%	12µM*	/
CC1c2cc3c(cc2CCN1C(=O)c1cccc(F)c1)OCCCO3 (stereo not given)	?	21µM*	i	0%	?	-9%
OCCNc1nc(SCc2ccccc2)nc2sc3c(c12)CCC3	-2%	?	i	-10%	15µM*	26%
COc1ccc(S(=O)(=O)N2CCOC2CNC(=O)C(=O)NCCc2c[nH]c3ccccc23)cc1C (stereo not given)	-11%	23µM*	?	-25%	23µM*	?
O=C(CSc1nncn1-c1ccccc1F)NC1CC1	-3%	-27%	i	-7%	0%	30%
FC(F)(F)c1nnc2c(Sc3ccc(Cl)cc3)nc3ccccc3n12	?	2.6µM*	i	-54%	1.8µM*	?
CC1(c2nnc(-c3cccc(Cl)c3)o2)CC(c2ccc(Cl)cc2)=NO1 (stereo not given)	16µM*	-27%	i	-10%	-29%	2%

Screening data deposited in PubChem by National Center for Advancing Translational Sciences (NCATS).
